Screening data (PubChem BioAssay)
The list is not random: actives were taken first. Their share in the collection is about 4.5%.
TIM10 inh: growth inhibitors of isogenic TIM10 control yeast, primary screen, counter-screen for tim10-1 yeast inhibitor project, luminescence, uHTS; S. cerevisiae TIM10 strain growth, BacTiter-Glo luminescence, 24 h; inhibition, % at 10 µM; 330,000 compounds, 1.4% hits; AID 463195, 2010;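 active = inhibition of 40% or more at the single tested concentration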;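 note: wild-type TIM10 isogenic control strain grown at permissive 25 °C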
PfHsp90 yeast 2: growth inhibition of PfHsp90-expressing yeast, primary screen, antimalarial PfHsp90 inhibitor project, S. cerevisiae, BacTiter-Glo luminescence, single point, set 2 | BacTiter-Glo ATP, 48 h; yeast lacking PDR1 and PDR3 efflux regulators | inhibition, % at 9.4 µM | 310,000 compounds, 0.32% hits;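 active = every replicate shows inhibition above about 80%, whatever the replicate mean, limit read from the data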
NALP3 yeast inh: NALP3 inflammasome inhibitors in reconstituted yeast, primary screen, luminescence, uHTS. Yeast reconstituted NLRP3/ASC/caspase-1, beta-gal luminescence, 24 h. 330,000 compounds, 0.39% hits. inhibition, % at 10 µM;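 active = inhibition of 50% or more; inactive = inhibition below 50%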
tim23-1 inh: growth inhibitors of tim23-1 mutant yeast, primary screen, luminescence, uHTS; S. cerevisiae tim23-1 growth, BacTiter-Glo luminescence, 24 h; inhibition, % at 20 µM; 330,000 compounds, 1.3% hits; AID 463212, 2010;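 active = growth inhibition of the mutant yeast at or above 50%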;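 note: temperature-sensitive mutant grown at 25 °C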
SKKanGAS inh: S. pyogenes SKKanGAS growth inhibitors in kanamycin, primary screen, streptokinase expression inhibitor project, SKKanGAS strain, BacTiter-Glo luminescence; 6 h; inhibition, % at 7.5 µM; 300,000 compounds, 1.3% hits;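 active = mean replicate score, as percent of positive control median, at least 50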;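 note: strain carries kanamycin resistance gene driven by streptokinase promoter and grows in 40 µg/ml kanamycin; loss of luminescence reflects streptokinase promoter inhibition or plain growth inhibition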
tim10-1 inh: growth inhibitors of tim10-1 mutant yeast, primary screen, luminescence, uHTS; S. cerevisiae tim10-1 ts strain growth, BacTiter-Glo, 24 h; AID 463190, 2010; inhibition, % at 20 µM; 330,000 compounds, 2.2% hits;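 active = inhibition of at least 40%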;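 note: mutant grown at 25 °C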
TIM10 conf: growth inhibitors of wild-type TIM10 yeast, confirmation, counter-screen for tim10-1 synthetic lethality project, single concentration, luminescence, S. cerevisiae; shares compounds with TIM10 inh; S. cerevisiae tim10 strain growth, BacTiter-Glo luminescence, 24 h; inhibition, % at 10 µM; 4,600 compounds, 63% hits; AID 463215, 2010;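 active = inhibition of yeast growth at or above a set limit in either of two replicates at 10 µM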; note: this counterscreen used the strain with wild-type TIM10
Hits are given with their value.

For O=C(Cc1ccccc1)c1ccccc1C(=O)N1CCCCC1 the results were TIM10 inh inactive, PfHsp90 yeast 2 inactive, NALP3 yeast inh inactive, tim23-1 inh inactive, SKKanGAS inh inactive and tim10-1 inh inactive.
For Cc1nc2ccc(NC(=O)c3ccccc3)cc2s1 the results were TIM10 inh 44, PfHsp90 yeast 2 inactive, NALP3 yeast inh inactive, tim23-1 inh inactive, SKKanGAS inh inactive, tim10-1 inh inactive and TIM10 conf inactive.
Screening Cc1cccc(-c2n[nH]c(=S)n2Cc2ccccc2)c1 returned TIM10 inh 41, PfHsp90 yeast 2 inactive, NALP3 yeast inh inactive, tim23-1 inh inactive, SKKanGAS inh inactive, tim10-1 inh inactive and TIM10 conf inactive.
Oc1ccc(/C=N/Nc2ccnc3cc(Cl)ccc23)c(O)c1 was read as TIM10 inh 47, PfHsp90 yeast 2 inactive, NALP3 yeast inh inactive, tim23-1 inh inactive, SKKanGAS inh inactive, tim10-1 inh inactive and TIM10 conf 36.
For O=C(COC(=O)/C=C/c1cccs1)Nc1ccc(Cl)cc1F the results were TIM10 inh inactive, PfHsp90 yeast 2 inactive, NALP3 yeast inh inactive, tim23-1 inh inactive and tim10-1 inh inactive.
`Cn1nnnc1SCC1=C(C(=O)O)N2C(=O)[C@@H](NC(=O)[C@H](O)c3ccccc3)[C@H]2SC1` gave TIM10 inh inactive, PfHsp90 yeast 2 inactive, NALP3 yeast inh inactive, tim23-1 inh inactive, SKKanGAS inh inactive and tim10-1 inh inactive.
Screening Cc1nc2ccc(NS(=O)(=O)c3ccc(F)cc3)cc2s1 returned TIM10 inh 60, PfHsp90 yeast 2 inactive, NALP3 yeast inh inactive, tim23-1 inh inactive, SKKanGAS inh inactive, tim10-1 inh inactive and TIM10 conf inactive.
`Cc1ccc(NC(=O)c2sc3nc(C)nc(N4CCN(c5ccccn5)CC4)c3c2C)c(C)c1` gave TIM10 inh inactive, PfHsp90 yeast 2 inactive, NALP3 yeast inh inactive, tim23-1 inh inactive, SKKanGAS inh inactive and tim10-1 inh inactive.
CCc1ccc(OCC(=O)NC2CCCCC2)c(Br)c1 was read as TIM10 inh inactive, PfHsp90 yeast 2 inactive, NALP3 yeast inh inactive, tim23-1 inh inactive, SKKanGAS inh inactive and tim10-1 inh inactive.
Screening COc1ccc2c(-c3ccc(OCCN4CCCCC4)cc3)c(-c3ccccc3OC)sc2c1 returned TIM10 inh inactive, PfHsp90 yeast 2 inactive, tim23-1 inh inactive and tim10-1 inh inactive.
Screening COc1ccc(-c2ccc(SCC(=O)c3cccs3)nn2)cc1 returned TIM10 inh 43, NALP3 yeast inh inactive, tim23-1 inh inactive, SKKanGAS inh inactive, tim10-1 inh inactive and TIM10 conf inactive.
O=[N+]([O-])c1cc([N+](=O)[O-])c2c(=Nc3ccccc3)n(-c3ccccc3)n(O)c2c1 was read as TIM10 inh 50, PfHsp90 yeast 2 inactive, NALP3 yeast inh inactive, tim23-1 inh inactive, SKKanGAS inh inactive, tim10-1 inh inactive and TIM10 conf 66.
`COc1ccc(/C=N/NC(=O)c2ccc3c(c2)OCCO3)cc1[N+](=O)[O-]` gave TIM10 inh inactive, PfHsp90 yeast 2 inactive, NALP3 yeast inh inactive, tim23-1 inh inactive, SKKanGAS inh inactive and tim10-1 inh inactive.
Cc1ccc(N2C(=O)CC(Sc3nc(C)cc(C)n3)C2=O)cc1 (configuration not stated) was read as TIM10 inh inactive, PfHsp90 yeast 2 inactive, NALP3 yeast inh inactive, tim23-1 inh inactive, SKKanGAS inh inactive and tim10-1 inh inactive.
`CSc1nc(-c2ccccc2)nn1C(=O)c1ccc(C)cc1` gave TIM10 inh 41.9, PfHsp90 yeast 2 inactive, NALP3 yeast inh inactive, tim23-1 inh inactive, SKKanGAS inh inactive, tim10-1 inh inactive and TIM10 conf 42.3.
Screening Cc1ccc(C(=O)COC(=O)CNC(=O)Cc2ccccc2)cc1 returned TIM10 inh inactive, PfHsp90 yeast 2 inactive, NALP3 yeast inh inactive, tim23-1 inh inactive, SKKanGAS inh inactive and tim10-1 inh inactive.
`O=C(C#Cc1cccc([N+](=O)[O-])c1)c1ccccc1` gave TIM10 inh 80, PfHsp90 yeast 2 137, NALP3 yeast inh inactive, tim23-1 inh inactive, SKKanGAS inh inactive, tim10-1 inh inactive and TIM10 conf 83.
For COc1ccc(NS(=O)(=O)NC(=O)c2cn(C)c3ccccc23)cc1 the results were TIM10 inh inactive, PfHsp90 yeast 2 inactive, NALP3 yeast inh inactive, tim23-1 inh inactive, SKKanGAS inh inactive and tim10-1 inh inactive.
O=[N+]([O-])/C=C/c1cn(Cc2ccccc2)c2ccccc12 was read as TIM10 inh 46, PfHsp90 yeast 2 93, NALP3 yeast inh inactive, tim23-1 inh inactive, SKKanGAS inh inactive, tim10-1 inh inactive and TIM10 conf 56.
C#CCSc1nnnn1-c1cccc(Cl)c1 was read as TIM10 inh 49, PfHsp90 yeast 2 inactive, NALP3 yeast inh inactive, tim23-1 inh inactive, SKKanGAS inh inactive, tim10-1 inh inactive and TIM10 conf inactive.
Screening O=C(Nc1cccc(C2OCCCO2)c1)c1cccs1 returned TIM10 inh 44, PfHsp90 yeast 2 inactive, NALP3 yeast inh inactive, tim23-1 inh inactive, SKKanGAS inh inactive, tim10-1 inh inactive and TIM10 conf inactive.
CCn1c(SCc2ccccc2F)nnc1-c1ccncc1 was read as TIM10 inh inactive, PfHsp90 yeast 2 inactive, NALP3 yeast inh inactive, tim23-1 inh inactive, SKKanGAS inh inactive and tim10-1 inh inactive.
For COc1ccc(S(=O)(=O)n2nc(OC(=O)C3CCCCC3)cc2N)cc1 the results were TIM10 inh 46, PfHsp90 yeast 2 inactive, NALP3 yeast inh inactive, tim23-1 inh inactive, SKKanGAS inh inactive, tim10-1 inh inactive and TIM10 conf inactive.
For O=C(O)Cc1ccc(N=Cc2c(O)ccc3ccccc23)cc1 the results were TIM10 inh inactive, PfHsp90 yeast 2 inactive, NALP3 yeast inh inactive, tim23-1 inh inactive, SKKanGAS inh inactive and tim10-1 inh inactive.
For CC(C)[C@H](NC(=O)[C@@H]1CSC2c3ccccc3C(=O)N21)C(=O)NC1CCCCC1 (some centres not stated) the results were TIM10 inh inactive, PfHsp90 yeast 2 inactive, NALP3 yeast inh inactive, tim23-1 inh inactive, SKKanGAS inh inactive and tim10-1 inh inactive.
For CCc1cc(C)cc(OCCOc2ccccc2/C=N/NC(C)=O)c1 the results were TIM10 inh inactive, PfHsp90 yeast 2 inactive, NALP3 yeast inh inactive, tim23-1 inh inactive, SKKanGAS inh inactive and tim10-1 inh inactive.
